Laboratory results reported in PubChem BioAssay (Tox21).
Inconclusive results are not listed. A number with no mark means an inactive call. Active and inactive are the calls of the source. Calls follow the shape of the dose curve; as a rule, active = well fitted cell-killing curve with a large enough effect in the repeat runs; inconclusive = weak or mixed curves, or effect the other way; inactive = no such curve, though single readings can be large or run the other way.

Experiment: qHTS assay to identify small molecule antagonists of the peroxisome proliferator-activated receptor gamma (PPARg) signaling pathway - cell viability counter screen (AID 743194); also: nearly all actives have a fitted effect of over 55% in size
Settings: PPARg-bla HEK293H viability, CellTiter-Glo luminescence, 17 h; Potency: co-treated with 50 nM rosiglitazone; series mostly up to 62.6 µM; activity change, negative = cytotoxicity: at the top concentration
Description: U.S. Tox21 Program National Center for Advancing Translational Sciences [NCATS] NIH Chemical Genomics Center [NCGC] U.S. Environmental Protection Agency [EPA] National Institutes of Environmental Health Sciences [NIEHS] National Toxicology Program [NTP] U.S. Food and Drug Administration [FDA] Tox21 Assay Overview: The peroxisome proliferator-activated receptors (PPARs) are lipid-activated transcription factors of the nuclear receptor superfamily with three distinct subtypes namely PPAR alpha, PPAR delta (also called PPAR beta) and PPAR gamma (PPARg). All these subtypes heterodimerize with Retinoid X receptor (RXR) and these heterodimers regulate transcription of various genes. PPAR-gamma receptor (glitazone receptor) is involved in the regulation of glucose and lipid metabolism. To identify the compounds that activate PPAR-gamma signaling, GeneBLAzer PPAR gamma UAS-bla HEK293H cell line (Invitrogen, Carlsbad, CA, USA) containing a beta-lactamase reporter gene under the control of an Upstream Activator Sequence (UAS) was used to screen the Tox21 compound library. The cytotoxicity of the Tox21 compound library against the PPARg-bla cell line was tested in parallel by measuring the cell viability using CellTiter-Glo assay in the same wells.
Tox21 Assay Protocol Summary: PPARg-bla cells were dispensed at 3000 cells/5uL/well in 1536-well black wall/clear bottom plates using a Multidrop Combi (Thermo Fisher Scientific, Waltham, MA) dispenser. After the assay plates were incubated at 37 C and 5% CO2 for 5 h, 23 nL of compounds dissolved in DMSO, positive controls or DMSO only was transferred to the assay plate by a Pintool station (Kalypsys, San Diego, CA), followed by addition of 1ul Rosiglitazone (50 nM, final concentration in the wells). The assay plates were incubated at 37 C for 17 h, and then 1 uL of LiveBLAzerTM B/G FRET substrate was added using a Bioraptr Flying Reagent Dispenser (FRD) workstation (Beckman Coulter, Indianapolis, IN, USA). The assay plates were incubated at room temperature for 1 h and fluorescence intensity was measured by an Envision plate reader (PerkinElmer, Shelton, CT). For cell viability readout that measures cytotoxicity, 4 ul/well of CellTiter-Glo reagent was added into the assay plates using a Flying Reagent Dispenser. After 30 min incubation at room temperature, the luminescence intensity in the plates was measured using a ViewLux plate reader (PerkinElmer).
% is scaled to controls: 0 for no effect and ±100 for the full control effect.

Compared with `O=C(O)C(F)(F)C(F)(F)C(F)(F)C(F)(F)C(F)(F)C(F)(F)C(F)(F)C(F)(F)F`, `O=C(O)C(F)(F)C(F)(F)C(F)(F)C(F)(F)C(F)(F)F` is higher in “activity change, negative = cytotoxicity” value: -13% for the first, 0.949% for the second.

Compared with `CC[N+]1(C)CCCC(OC(=O)C(O)(c2ccccc2)c2ccccc2)C1` (stereo not given), `CC[N+]1(CCOC(=O)C(O)(c2ccccc2)c2ccccc2)CCCCC1` is lower in “activity change, negative = cytotoxicity” value: -1.37% for the first, -9.43% for the second.

Compared with `FC(F)OC(F)(F)C(F)Cl` (stereo not given), `CC(C)(C)NCC(O)c1ccccc1Cl` (stereo not given) is lower in “activity change, negative = cytotoxicity” value: 28.6% for the first, 5.54% for the second.

Compared with `CCCC[N+](CCCC)(CCCC)CCCC`, `CCCCC#N` is higher in “activity change, negative = cytotoxicity” value: -42.7% for the first, -2.8% for the second.

Compared with `CC(C)(C)c1ccc(CCOc2ncnc3ccccc23)cc1`, `Nc1ccc2c(c1)Cc1ccccc1-2` is lower in “activity change, negative = cytotoxicity” value: -2.51% for the first, -14.9% for the second.

Going from `NC(=S)c1c(Cl)cccc1Cl` to `Clc1ccc(Cl)c(Cl)c1`, the “activity change, negative = cytotoxicity” value rises from -17.8% to 8.37%.

Going from `Cc1cnc(C2=NC(C)(C(C)C)C(=O)N2)c(C(=O)O)c1` (stereo not given) to `CC(C)C1(C)N=C(c2ncccc2C(=O)O)NC1=O` (stereo not given), the “activity change, negative = cytotoxicity” value falls from 7.21% to -14.6%.

Compared with `O=[N+]([O-])c1cc(Cl)c(Cl)cc1Cl`, `O=C(O)c1cc(Cl)ccc1Cl` is lower in “activity change, negative = cytotoxicity” value: 11.9% for the first, -10.1% for the second.

Compared with `O=[N+]([O-])O[C@H]1CO[C@H]2[C@@H]1OC[C@H]2O[N+](=O)[O-]`, `C=CCOCC1CO1` (stereo not given) is lower in “activity change, negative = cytotoxicity” value: 0.782% for the first, -17.7% for the second.

Going from `CCSCc1ccccc1OC(=O)NC` to `O=C(O)CCCOc1ccc(Cl)cc1Cl`, the “activity change, negative = cytotoxicity” value rises from 3.06% to 16.1%.

Going from `O=C(Cl)OCCOCCOC(=O)Cl` to `Cc1ncc(C[n+]2csc(CCO)c2C)c(N)n1`, the “activity change, negative = cytotoxicity” value falls from 38.2% to 14.3%.

First: Clc1ccccc1
Second: COc1ccc(C(O)(c2cncnc2)C2CC2)cc1 (stereo not given)
The “activity change, negative = cytotoxicity” value of the first is higher: 9.44% for the first, 4.06% for the second.

First: CN(C1CCCCC1)C1CCCCC1
Second: C#C[C@]1(O)CC[C@H]2[C@@H]3CCC4=CC(=O)CCC4=C3C=C[C@@]21CC
The “activity change, negative = cytotoxicity” value of the first is lower: 4.6% for the first, 21.7% for the second.

Going from `C=CC(C)(CCC=C(C)C)OC(=O)c1ccccc1N` (stereo not given) to `Cc1nc2ccccc2c(=O)n1-c1ccccc1Cl`, the “activity change, negative = cytotoxicity” value falls from -3.5% [at 81.1 µM] to -17.9% [at 81.1 µM].

With `CCC1(CCC(C)C)C(=O)NC(=O)NC1=O` the “activity change, negative = cytotoxicity” value was -0.58% [at 81.1 µM].

With `CC(C)[C@@H](C(=O)O[C@@H](C#N)c1cccc(Oc2ccccc2)c1)c1ccc(Cl)cc1` the Potency was “inactive”.

For `CC(Cl)C(=O)O` (stereo not given), the “activity change, negative = cytotoxicity” value was 0.226% [at 81.1 µM, co-treated with 50 nM rosiglitazone].
In the case of `O=C(O)C(Cl)(Cl)Br`, the “activity change, negative = cytotoxicity” value is reported as -2.67% [at 81.1 µM, co-treated with 50 nM rosiglitazone].
In the case of `FC(Cl)(Cl)C(F)(Cl)Cl`, the “activity change, negative = cytotoxicity” value is reported as -0.278% [at 81.1 µM, co-treated with 50 nM rosiglitazone].
With `CCCCCCCCCCCCCCCl` the “activity change, negative = cytotoxicity” value was 0.429% [at 81.1 µM, co-treated with 50 nM rosiglitazone].

Going from `CN1C(=O)CN=C(c2ccccc2)c2cc([N+](=O)[O-])ccc21` to `COc1ccc(C(=O)c2c(C)n(CCN3CCOCC3)c3ccccc23)cc1`, the “activity change, negative = cytotoxicity” value falls from 4.03% [at 62.6 µM] to -18.8% [at 62.6 µM].

Going from `CCCN(CCC)C(=O)Cc1c(-c2ccc(Cl)cc2)nc2ccc(Cl)cn12` to `C[C@]12CC[C@H]3[C@@H](CCC4=CC(=O)CC[C@@H]43)[C@@H]1CC[C@@H]2OC(=O)CCc1ccccc1`, the “activity change, negative = cytotoxicity” value rises from 0.426% [at 62.6 µM] to 1.31% [at 62.6 µM].

First: COC1CC(=C(c2cccs2)c2cccs2)C[N+](C)(C)C1 (stereo not given)
Second: COc1ccccc1N1CCNCC1
The “activity change, negative = cytotoxicity” value of the first is lower: 1.7% [at 62.6 µM] for the first, 21.9% [at 62.6 µM] for the second.
